GalR3 antag = antagonists of human GalR3 | O60755 | HEK293 GalR3-CNG cAMP membrane potential fluorescence; galR3 body fused to GalR1 C-terminus | inhibition, % at 3 µM | 360,000 compounds, 0.44% hits;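 active = inhibition above the screen-wide average plus 3 SD, cut at about 13% in these data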;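 also: forskolin and galanin both at EC90 stimulate the cells; cAMP rise reported by CNG channel membrane potential dye signal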
Gli-Sufu antag = antagonists of Gli-Sufu signaling. Sufu-KO-LIGHT fibroblasts, Gli luciferase reporter luminescence. inhibition, % at 5 µM. 340,000 compounds, 0.74% hits;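 active = inhibition above about 55%, limit read from the data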
697 NFkB inh = lowers PMA/ionomycin-induced NF-kB signal in 697 B cells. 697 B-cell NF-kB luciferase reporter, 16 h. inhibition, % at 4 µM. 330,000 compounds, 0.33% hits. AID 435022; in the data active = inhibition above about 35%
COUP-TFII inh = inhibitors of human COUP-TFII (NR2F2); 370,000 compounds, 0.7% hits; HEK293T NGFI-A luciferase reporter, luminescence; inhibition, % at 8.6 µM; P24468; AID 686940;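 active = inhibition above a per-plate cutoff, mean inhibition of test wells between control levels plus 3 SD, cut at about 38% in these data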;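 also: cells cotransfected with COUP-TFII expression vector driving the NGFI-A reporter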
Target sequence (P24468 whole entry, looked up): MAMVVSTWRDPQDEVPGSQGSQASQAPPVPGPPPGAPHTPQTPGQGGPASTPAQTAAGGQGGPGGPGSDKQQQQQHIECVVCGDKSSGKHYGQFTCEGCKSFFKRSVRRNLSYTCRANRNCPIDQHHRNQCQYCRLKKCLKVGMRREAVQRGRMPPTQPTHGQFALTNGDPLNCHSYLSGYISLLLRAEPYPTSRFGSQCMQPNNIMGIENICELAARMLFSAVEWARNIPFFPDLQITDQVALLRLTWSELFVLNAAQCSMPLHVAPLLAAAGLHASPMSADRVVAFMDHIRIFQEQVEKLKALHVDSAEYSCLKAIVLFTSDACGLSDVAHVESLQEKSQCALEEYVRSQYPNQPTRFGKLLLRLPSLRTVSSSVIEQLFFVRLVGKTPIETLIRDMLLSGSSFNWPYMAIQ
Jurkat NFkB inh = inhibitors of the PMA/ionomycin-induced NF-kB reporter in Jurkat cells. 330,000 compounds, 0.53% hits. PMA/ionomycin-induced NF-kB luciferase reporter, luminescence. inhibition, % at 4 µM; in the data active = inhibition above about 50%
GalR3 antag conf = confirmation of human galanin receptor 3 antagonists; shares compounds with GalR3 antag; HEK293 GalR3 CNG cAMP biosensor, membrane potential fluorescence; galR3 fused to GalR1 carboxy tail; challenged with forskolin and galanin at EC90; inhibition, % at 3 µM; 1,600 compounds, 59% hits; AID 652245;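 active = inhibition above the primary screen's cutoff, the mean inhibition of all screened compounds plus 3 SD, cut at about 13% in these data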
HEK-CNG parental = counter-screen for GalR3 antagonists: nonspecific agonists in parental HEK-CNG cells. shares compounds with GalR3 antag. activation, % at 3 µM. HEK293-CNG parental cells, cAMP membrane potential fluorescence; normalised: DMSO wells 0%, forskolin wells 100%. 1,600 compounds, 10% hits; in the data active = activation above about 1.3%
Large screens that a line does not name were inactive (follow-up assays come after a bar, where shown). Shown are actives, neighbours in structure and some others; about 2% of the full set was active somewhere.

O=C(Cn1nc(C(=O)O)c2ccccc2c1=O)Nc1cccc(S(=O)(=O)N2CCCCC2)c1	GalR3 antag 13 | GalR3 antag conf 58 | HEK-CNG parental inactive
Cc1ccc(-n2c(SCc3ccc(C#N)cc3)nnc2-c2ccccn2)cc1	GalR3 antag 13 | GalR3 antag conf inactive | HEK-CNG parental inactive
COCCCN1C(=O)c2ccc(C(=O)OCC(=O)N(C)c3ccccc3)cc2C1=O	none (no result: GalR3 antag) | GalR3 antag conf inactive | HEK-CNG parental inactive
COc1ccc(-c2c(C(=O)c3ccccc3)[nH]c(N)c2C(=O)c2c[nH]c3ccccc23)cc1OC	none (no result: GalR3 antag, Gli-Sufu antag, 697 NFkB inh, Jurkat NFkB inh)
COc1ccc2[nH]c(=O)c(CN(Cc3ccco3)C(c3nnnn3Cc3ccccc3)C(C)C)cc2c1 (stereo not given)	GalR3 antag 13 | GalR3 antag conf inactive | HEK-CNG parental inactive
CN(CC(=O)Nc1ccccc1Cl)C(=O)c1cccc(S(=O)(=O)N2CCN(c3ccc(F)cc3)CC2)c1	none
COc1ccc(S[C@]2(C(=O)N3CCCC3)CC(=O)N(c3ccc4c(ccn4C)c3)[C@@H]2c2ccc(OC)cc2)cc1	none (no result: GalR3 antag, Gli-Sufu antag, 697 NFkB inh, Jurkat NFkB inh)
Cc1nc(-c2ccc(C(=O)Nc3cccc(Br)c3)cc2)cs1	GalR3 antag 98 | GalR3 antag conf 102 | HEK-CNG parental inactive
Cn1c(O)c(N=Nc2ccccc2)c2ccccc21	none
C[C@H]1[C@H](NC(=O)c2ccc(C(F)(F)F)cc2)CC[C@@]23CCCN2C(=O)CCC[C@@H]13	none (no result: GalR3 antag, Gli-Sufu antag, 697 NFkB inh, Jurkat NFkB inh)
COC(=O)C1=C(C)NC2=C(C(=O)CCC2)C1c1cn(Cc2ccc(Cl)cc2Cl)nc1-c1ccccc1 (stereo not given)	GalR3 antag 37.1 | GalR3 antag conf 50.1 | HEK-CNG parental inactive
COc1ccc(/C=C2\SC(=O)N(CCNC(=O)C3=COCCO3)C2=O)cc1	GalR3 antag 31.0 | GalR3 antag conf 20.6 | HEK-CNG parental inactive
O=C(Cn1cnc2c(NCc3ccccc3)ncnc21)N1CCN(c2ccccn2)CC1	none (no result: Jurkat NFkB inh)
CC1(C)CC(=O)c2c(Cc3ccccc3)noc2C1	GalR3 antag 20 | GalR3 antag conf inactive | HEK-CNG parental 1.3
CCO[C@@H]1OC(C(=O)NCc2ccccc2)=C[C@H](C2CCCCC2)[C@H]1CCCO	none
COc1ccccc1C(=O)Nc1ccc2c(c1)nc(CCNC(C)=O)n2C	none
Cc1ccc2[nH]c(=O)c(CN(Cc3nnnn3C3CCCC3)C3CCCCC3)cc2c1	GalR3 antag 13.7 | GalR3 antag conf inactive | HEK-CNG parental inactive
Cc1ccc(S(=O)(=O)N2CCN(C(=O)COC(=O)CCOc3ccc(C(C)(C)C)cc3)CC2)cc1	GalR3 antag 20.4 | GalR3 antag conf 19.9 | HEK-CNG parental inactive
COc1ccc(S(=O)(=O)NCC(=O)N2CCN(c3ccccn3)CC2)c(OC)c1	none (no result: GalR3 antag, Gli-Sufu antag, 697 NFkB inh, Jurkat NFkB inh)
COC(=O)[C@]12C[C@H](CC(=O)N3CCC(c4ccccc4)CC3)C(=O)N(Cc3cccc4ccccc34)C1=C[C@H](C1CCCC1)O[C@@H]2C	none (no result: GalR3 antag, Gli-Sufu antag, 697 NFkB inh, Jurkat NFkB inh)
CC(=O)Nc1cccc(NC=C(C#N)C#N)c1	GalR3 antag 15 | GalR3 antag conf inactive | HEK-CNG parental inactive
Cn1c(SCC(=O)NCc2ccc3c(c2)OCO3)ncc(C(=O)Nc2ccc(F)cc2)c1=O	none
CC(C)CC1(C)NC(=O)N(CC(=O)Nc2cccc(S(=O)(=O)N(C)c3ccccc3)c2)C1=O (stereo not given)	GalR3 antag 14 | GalR3 antag conf 57 | HEK-CNG parental inactive
COc1ccc(CN(CCN2CCOCC2)C(=O)c2cccc(F)c2)cc1OC	none (no result: GalR3 antag, Gli-Sufu antag, 697 NFkB inh, Jurkat NFkB inh)
O=C(N/N=C/c1c(O)ccc2ccccc12)Nc1ccccc1	none
CC(C)C(=O)Oc1ccc(CO)cc1[C@H](CCN(C(C)C)C(C)C)c1ccccc1	none (no result: GalR3 antag, Gli-Sufu antag, 697 NFkB inh, Jurkat NFkB inh)
COc1cccc(N/C=C/C(=O)c2ccc(Br)cc2)c1	none
CCC(C)(C)n1nnnc1CN(Cc1cc2cc(OC)c(OC)cc2[nH]c1=O)C1CCCC1	GalR3 antag 17.7 | GalR3 antag conf inactive | HEK-CNG parental inactive
CC(C(=O)Nc1cccnc1)c1ccc([N+](=O)[O-])cc1 (stereo not given)	none
COc1ccccc1NS(=O)(=O)c1ccc(N/N=C(\C)C(C)C)c([N+](=O)[O-])c1	GalR3 antag 33 | GalR3 antag conf 13 | HEK-CNG parental inactive
CCCCCC(=O)NNC(=S)NC(C)=O	GalR3 antag 13 | GalR3 antag conf inactive | HEK-CNG parental inactive
CCCCCCNC(=O)CC(NS(=O)(=O)c1ccc(OC)cc1)C(C)C (stereo not given)	GalR3 antag 21 | GalR3 antag conf inactive | HEK-CNG parental inactive

From PubChem BioAssay
